Reference: the supplement of paper PMC10849652
Targets with a hit are over-represented here; the source holds about 7,900 in all. About 0.6% of all pairs of compound and target were hits. A number with no mark means an inactive call.

What was measured:
Assay in all cases: log2 fold change, soluble protein after heating vs DMSO (PISA); higher = thermal stabilisation; K562 cells, 10 uM, 30 min; active = over 0.2 and 3.5 SD of the protein, either way, in both replicates (recomputed)
erlotinib = compound: C#Cc1cccc(Nc2ncnc3cc(OCCOC)c(OCCOC)cc23)c1 [erlotinib]
Method in brief: (§1)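 Quantification of soluble protein used TMTpro 16plex LC-MS/MS, with channel sums equalised. Samples were the supernatant after 21,000xg for 90 min of pooled aliquots from K562 cells (2×10^6 cells/mL) treated with 10 μM compound for 30 min, heated for 3 min over 48°C-58°C, and extracted in PBS with 0.5% NP-40 at 4°C. Values, from duplicates, describe thermal stability against control samples on a log2 fold-change scale.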

[1] = compound: C/C(=N\NC(=O)C1=CC(=CC=C1)S(=O)(=O)N2CCOCC2)/C3=C(C=CC(=C3)Cl)O
Method in brief: as §1

[2] = compound: C1=CC(=C(C=C1Cl)C2=NC3=NC=CN=C3C(=N2)NC4=CC=NC=C4)F
Method in brief: as §1

[3] = compound: C1=CC(=CC=C1C2=NC3=C(N2)C=C(C=C3)C(=O)N)OC4=CC=C(C=C4)Cl
Method in brief: as §1

[4] = compound: C1=CC2=C(C=CC(=C2)/C=C\3/C(=O)NC(=NCC4=CC=CS4)S3)N=C1
Method in brief: as §1

[5] = compound: C1=CC2=NC=CN=C2C=C1/C=C/3\C(=O)NC(=O)S3
Method in brief: as §1

[6] = compound: C1=CC=C(C=C1)C2=NC(=C(N2)C3=CC=NC=C3)C4=CC(=C(C=C4)Cl)O
Method in brief: as §1

[7] = compound: C1=CC=C2C(=C1)C3=NNC4=CC=CC(=C43)C2=O
Method in brief: as §1

[8] = compound: C1CCN(C1)C(=O)NC2=CC=CC(=C2)NC3=NC=C(C(=N3)NCCC4=CN=CN4)Br
Method in brief: as §1

[9] = compound: C1CN(CCC1(CC2=CC=C(C=C2)Cl)N)C3=NC=NC4=C3C=CN4
Method in brief: as §1

UniProt O43819, sequence (O43819 whole entry, looked up): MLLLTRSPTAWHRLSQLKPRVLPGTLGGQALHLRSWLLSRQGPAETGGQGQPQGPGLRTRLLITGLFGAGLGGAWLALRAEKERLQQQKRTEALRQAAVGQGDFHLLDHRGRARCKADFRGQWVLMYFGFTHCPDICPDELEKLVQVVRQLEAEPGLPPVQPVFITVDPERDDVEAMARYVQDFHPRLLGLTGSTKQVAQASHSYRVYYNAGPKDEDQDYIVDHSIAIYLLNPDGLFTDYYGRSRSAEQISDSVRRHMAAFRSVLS
UniProt O94979, sequence (O94979 whole entry, looked up): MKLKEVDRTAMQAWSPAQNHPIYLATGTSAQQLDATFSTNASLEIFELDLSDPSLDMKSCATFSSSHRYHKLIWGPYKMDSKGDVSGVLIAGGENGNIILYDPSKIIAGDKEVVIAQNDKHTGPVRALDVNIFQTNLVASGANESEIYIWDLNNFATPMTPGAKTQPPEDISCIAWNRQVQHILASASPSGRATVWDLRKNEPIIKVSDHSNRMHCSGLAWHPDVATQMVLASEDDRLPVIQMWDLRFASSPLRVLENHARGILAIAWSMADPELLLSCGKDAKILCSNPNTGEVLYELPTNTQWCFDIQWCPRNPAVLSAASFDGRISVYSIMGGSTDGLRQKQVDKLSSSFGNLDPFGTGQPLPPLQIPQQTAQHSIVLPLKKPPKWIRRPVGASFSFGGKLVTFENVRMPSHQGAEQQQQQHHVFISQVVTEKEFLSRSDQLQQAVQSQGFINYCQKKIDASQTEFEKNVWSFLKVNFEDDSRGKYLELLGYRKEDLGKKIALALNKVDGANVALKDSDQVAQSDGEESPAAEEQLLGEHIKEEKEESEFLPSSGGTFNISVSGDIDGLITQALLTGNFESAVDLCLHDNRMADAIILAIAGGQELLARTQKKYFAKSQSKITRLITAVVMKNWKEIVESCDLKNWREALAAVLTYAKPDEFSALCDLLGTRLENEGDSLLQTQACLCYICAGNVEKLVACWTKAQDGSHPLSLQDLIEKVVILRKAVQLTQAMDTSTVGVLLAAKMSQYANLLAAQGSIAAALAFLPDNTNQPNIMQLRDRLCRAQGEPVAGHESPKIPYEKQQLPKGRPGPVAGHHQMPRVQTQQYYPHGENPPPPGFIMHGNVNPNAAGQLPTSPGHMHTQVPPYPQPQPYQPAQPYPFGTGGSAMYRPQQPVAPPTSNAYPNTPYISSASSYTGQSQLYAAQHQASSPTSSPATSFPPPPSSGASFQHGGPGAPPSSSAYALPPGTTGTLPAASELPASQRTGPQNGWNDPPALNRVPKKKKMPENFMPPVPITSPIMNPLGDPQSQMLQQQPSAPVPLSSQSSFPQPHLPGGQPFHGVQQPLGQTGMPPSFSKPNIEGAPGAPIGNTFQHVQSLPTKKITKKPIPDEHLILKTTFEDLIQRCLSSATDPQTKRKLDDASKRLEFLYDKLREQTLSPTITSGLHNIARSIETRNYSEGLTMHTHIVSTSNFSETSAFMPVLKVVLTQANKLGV
UniProt P52306, sequence (P52306 whole entry, looked up): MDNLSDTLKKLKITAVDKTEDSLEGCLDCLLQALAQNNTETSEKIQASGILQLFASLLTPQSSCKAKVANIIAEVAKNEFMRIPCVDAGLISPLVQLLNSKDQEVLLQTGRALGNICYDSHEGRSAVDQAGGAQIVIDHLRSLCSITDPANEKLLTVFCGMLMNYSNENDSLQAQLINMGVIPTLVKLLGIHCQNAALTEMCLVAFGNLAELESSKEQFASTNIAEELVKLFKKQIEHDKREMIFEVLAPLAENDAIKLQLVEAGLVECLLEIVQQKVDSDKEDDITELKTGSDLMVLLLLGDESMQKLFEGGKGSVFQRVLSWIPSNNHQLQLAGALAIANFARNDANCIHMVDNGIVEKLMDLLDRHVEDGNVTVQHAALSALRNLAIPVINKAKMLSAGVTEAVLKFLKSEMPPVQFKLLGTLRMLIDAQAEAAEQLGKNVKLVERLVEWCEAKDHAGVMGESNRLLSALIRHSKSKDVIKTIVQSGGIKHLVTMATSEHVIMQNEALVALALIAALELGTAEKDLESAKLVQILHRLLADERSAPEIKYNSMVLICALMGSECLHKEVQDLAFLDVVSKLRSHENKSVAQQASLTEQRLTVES
UniProt Q99719, sequence (Q99719 whole entry, looked up): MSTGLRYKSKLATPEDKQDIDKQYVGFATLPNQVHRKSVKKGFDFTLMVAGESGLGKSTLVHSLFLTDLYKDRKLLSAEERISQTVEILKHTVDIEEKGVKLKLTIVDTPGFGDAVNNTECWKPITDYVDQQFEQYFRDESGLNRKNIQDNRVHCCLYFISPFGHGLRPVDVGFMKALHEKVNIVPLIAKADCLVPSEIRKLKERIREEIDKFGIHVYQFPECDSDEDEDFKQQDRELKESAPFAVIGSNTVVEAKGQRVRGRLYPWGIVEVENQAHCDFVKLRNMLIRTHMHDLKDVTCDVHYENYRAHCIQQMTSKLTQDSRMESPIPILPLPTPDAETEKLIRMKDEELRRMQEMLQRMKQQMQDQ
UniProt Q8NEM2, sequence (Q8NEM2 whole entry, looked up): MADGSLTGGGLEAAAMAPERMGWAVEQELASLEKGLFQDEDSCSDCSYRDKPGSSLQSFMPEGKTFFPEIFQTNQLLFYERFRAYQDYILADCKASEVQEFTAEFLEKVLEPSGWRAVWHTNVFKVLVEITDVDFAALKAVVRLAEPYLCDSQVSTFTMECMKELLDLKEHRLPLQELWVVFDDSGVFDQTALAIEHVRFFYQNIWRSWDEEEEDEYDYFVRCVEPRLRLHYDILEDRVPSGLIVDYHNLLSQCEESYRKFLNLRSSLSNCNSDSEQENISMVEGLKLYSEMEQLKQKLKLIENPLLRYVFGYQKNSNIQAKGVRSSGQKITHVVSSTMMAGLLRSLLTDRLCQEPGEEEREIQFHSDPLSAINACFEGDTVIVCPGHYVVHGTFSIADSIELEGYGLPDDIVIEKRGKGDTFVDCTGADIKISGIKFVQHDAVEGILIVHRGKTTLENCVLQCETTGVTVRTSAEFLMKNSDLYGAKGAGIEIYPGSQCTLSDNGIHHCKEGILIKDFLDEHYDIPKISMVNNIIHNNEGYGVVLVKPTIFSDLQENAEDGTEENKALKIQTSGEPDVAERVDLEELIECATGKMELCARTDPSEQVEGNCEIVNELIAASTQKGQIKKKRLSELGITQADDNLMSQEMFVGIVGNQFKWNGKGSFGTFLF
UniProt Q8WXD2, sequence (Q8WXD2 whole entry, looked up): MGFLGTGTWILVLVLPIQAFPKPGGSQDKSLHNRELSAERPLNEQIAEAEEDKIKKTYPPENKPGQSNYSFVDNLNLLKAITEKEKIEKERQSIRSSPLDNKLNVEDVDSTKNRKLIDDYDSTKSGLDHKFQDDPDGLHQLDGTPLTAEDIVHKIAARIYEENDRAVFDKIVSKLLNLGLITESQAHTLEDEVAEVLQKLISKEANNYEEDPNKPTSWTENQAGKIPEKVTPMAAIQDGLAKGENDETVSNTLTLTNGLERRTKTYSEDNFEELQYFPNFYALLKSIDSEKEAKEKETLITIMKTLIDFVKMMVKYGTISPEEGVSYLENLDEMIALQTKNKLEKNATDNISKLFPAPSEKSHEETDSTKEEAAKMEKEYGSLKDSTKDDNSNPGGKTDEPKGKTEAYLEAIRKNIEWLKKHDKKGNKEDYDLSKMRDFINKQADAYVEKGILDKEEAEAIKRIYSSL
UniProt Q15382, sequence (Q15382 whole entry, looked up): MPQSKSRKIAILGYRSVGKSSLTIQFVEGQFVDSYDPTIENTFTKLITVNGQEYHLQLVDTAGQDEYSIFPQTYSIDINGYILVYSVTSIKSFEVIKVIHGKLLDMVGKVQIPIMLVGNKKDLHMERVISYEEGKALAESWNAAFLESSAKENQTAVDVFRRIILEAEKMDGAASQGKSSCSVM
UniProt Q9Y3L5, sequence (Q9Y3L5 whole entry, looked up): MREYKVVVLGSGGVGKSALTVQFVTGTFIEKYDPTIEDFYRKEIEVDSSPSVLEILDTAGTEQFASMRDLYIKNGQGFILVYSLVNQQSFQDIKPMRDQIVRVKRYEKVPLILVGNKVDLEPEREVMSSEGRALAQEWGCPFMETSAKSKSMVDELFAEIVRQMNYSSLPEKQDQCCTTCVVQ
UniProt Q15287, sequence (Q15287 whole entry, looked up): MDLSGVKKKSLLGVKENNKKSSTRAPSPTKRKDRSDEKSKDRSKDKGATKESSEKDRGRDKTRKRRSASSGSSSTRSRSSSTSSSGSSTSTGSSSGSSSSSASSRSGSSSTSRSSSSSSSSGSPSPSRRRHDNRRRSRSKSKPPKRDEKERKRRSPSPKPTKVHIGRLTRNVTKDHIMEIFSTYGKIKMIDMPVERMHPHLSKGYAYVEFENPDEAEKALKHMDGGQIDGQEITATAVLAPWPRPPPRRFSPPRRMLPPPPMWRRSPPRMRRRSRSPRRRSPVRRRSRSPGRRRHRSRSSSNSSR
UniProt Q96D15, sequence (Q96D15 whole entry, looked up): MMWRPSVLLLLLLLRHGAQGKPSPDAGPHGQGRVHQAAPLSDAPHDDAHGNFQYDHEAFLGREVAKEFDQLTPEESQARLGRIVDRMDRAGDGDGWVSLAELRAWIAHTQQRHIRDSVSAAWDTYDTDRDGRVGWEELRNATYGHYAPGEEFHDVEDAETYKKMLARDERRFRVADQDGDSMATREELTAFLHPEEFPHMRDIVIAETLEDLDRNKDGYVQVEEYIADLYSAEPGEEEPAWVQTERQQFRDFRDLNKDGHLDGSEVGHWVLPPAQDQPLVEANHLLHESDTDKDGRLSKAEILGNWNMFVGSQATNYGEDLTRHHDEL
UniProt P40938, sequence (P40938 whole entry, looked up): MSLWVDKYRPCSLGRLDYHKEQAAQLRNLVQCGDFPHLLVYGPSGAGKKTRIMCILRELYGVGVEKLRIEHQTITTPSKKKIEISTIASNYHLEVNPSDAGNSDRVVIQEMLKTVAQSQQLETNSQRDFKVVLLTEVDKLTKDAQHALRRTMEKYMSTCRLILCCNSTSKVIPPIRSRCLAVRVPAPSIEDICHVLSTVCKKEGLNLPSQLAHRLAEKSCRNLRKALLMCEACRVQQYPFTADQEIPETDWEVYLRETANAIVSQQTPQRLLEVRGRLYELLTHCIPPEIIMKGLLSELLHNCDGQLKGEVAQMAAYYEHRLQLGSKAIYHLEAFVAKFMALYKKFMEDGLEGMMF

Target | log2 fold change (erlotinib) | log2 fold change [1] | log2 fold change [2] | log2 fold change [3] | log2 fold change [4] | log2 fold change [5] | log2 fold change [6] | log2 fold change [7] | log2 fold change [8] | log2 fold change [9]
RAB3IL1 (UniProt E9PK89) | -0.238 | -0.055 | 0.116 | -0.001 | 0.058 | 0.104 | -0.028 | 0.197 | -0.162 | 0.004
RAP1GDS1 isoform 5 (UniProt P52306) | 0.019 | -0.012 | -0.021 | -0.013 | 0.027 | 0.106 | -0.016 | -0.038 | -0.023 | -0.077
SCAF11 (UniProt Q99590) | -0.074 | -0.09 | -0.16 | 0.03 | -0.134 | -0.076 | -0.014 | -0.068 | 0.125 | -0.035
SEPTIN5 (UniProt Q99719) | 0.009 | 0.014 | 0.021 | 0.006 | 0.004 | 0.019 | -0.011 | 0.015 | -0.012 | 0.039
SCAMP2 (UniProt H3BUB6) | 0.182 | -0.331 | -0.143 | 0.039 | 0.372 | -0.163 | -0.281 | -0.143 | 0.218 | -0.003
RPA3 (UniProt P35244) | -0.007 | 0.156 | 0.084 | 0.008 | -0.058 | -0.007 | 0.115 | 0.032 | -0.128 | -0.027
SHCBP1 (UniProt Q8NEM2) | -0.013 | -0.029 | -0.027 | 0.018 | 0.137 | 0.028 | -0.104 | 0.054 | 0.127 | -0.128
RPS18 (UniProt P62269) | -0.126 | -0.088 | -0.211 | 0.039 | -0.037 | -0.089 | -0.024 | 0 | 0.097 | -0.144
RPS21 (UniProt P63220) | -0.045 | -0.062 | -0.071 | 0.017 | -0.056 | 0.079 | -0.066 | -0.027 | 0.033 | 0.017
SCAF8 isoform 2 (UniProt Q9UPN6) | 0.203 | 0.051 | 0.048 | 0.034 | 0.124 | -0.028 | 0.298 | 0.069 | -0.031 | -0.036
RAD50 isoform 2 (UniProt Q92878) | 0.02 | 0.034 | 0.076 | 0.001 | 0.029 | 0 | 0.02 | 0.015 | -0.034 | 0.029
RPS3A (UniProt P61247) | -0.178 | -0.041 | -0.232 | 0.062 | -0.039 | -0.035 | -0.028 | 0 | 0.088 | -0.162
SEC31A (UniProt O94979) | 0.049 | 0.023 | 0.006 | -0.025 | 0.094 | 0.016 | -0.045 | 0.023 | -0.06 | -0.025
RFC3 (UniProt P40938) | -0.04 | 0.108 | 0.033 | 0.005 | 0.066 | 0.007 | 0.046 | 0.046 | -0.06 | 0.054
SEC23A (UniProt Q15436) | 0.026 | 0.1 | 0.022 | -0.036 | -0.024 | 0.021 | 0.005 | -0.018 | 0.019 | -0.019
RAP2C (UniProt Q9Y3L5) | 0.021 | 0.119 | 0.205 | 0.01 | -0.097 | 0.026 | 0.026 | 0.167 | -0.008 | 0.034
SETMAR (UniProt Q53H47) | 0.004 | -0.044 | 0.046 | -0.018 | 0.133 | -0.029 | -0.01 | 0.008 | -0.031 | -0.248
RNPS1 (UniProt Q15287) | 0.008 | 0.194 | 0.06 | 0.053 | 0.164 | 0.013 | -0.022 | -0.319 | 0.048 | -0.118
RBM39 (UniProt Q14498) | 0.087 | 0.074 | 0.013 | -0.028 | -0.021 | -0.052 | -0.022 | -0.168 | -0.071 | -0.232
SCG3 (UniProt Q8WXD2) | -0.076 | 0.141 | 0.023 | 0.088 | 0.09 | -0.015 | 0.103 | -0.094 | -0.05 | 0.036
SCO2 (UniProt O43819) | 0.092 | 0.012 | 0.055 | 0.048 | 0.243 | -0.054 | 0.017 | 0.163 | -0.042 | 0.101
RPL31 (UniProt P62899) | -0.145 | -0.174 | -0.444 | 0.055 | -0.052 | -0.02 | -0.047 | -0.011 | 0.087 | -0.215
RANBP2 (UniProt P49792) | -0.107 | 0.007 | 0.062 | 0.081 | 0.082 | 0.003 | -0.007 | -0.028 | 0.005 | 0
RAB5IF isoform 5 (UniProt Q9BUV8) | 0.071 | 0.093 | 0.098 | 0.055 | -0.061 | 0.112 | 0.373 (active) | 0.036 | 0.027 | 0.267
RPS2 (UniProt P15880) | -0.199 | -0.138 | -0.323 | 0.047 | -0.1 | -0.039 | -0.064 | -0.041 | 0.086 | -0.162
RHEB (UniProt Q15382) | 0.028 | 0.042 | 0.075 | -0.041 | 0.008 | 0.008 | -0.008 | -0.004 | -0.005 | 0.041
RCN3 (UniProt Q96D15) | 0.033 | 0.013 | 0.058 | 0.048 | 0.03 | -0.029 | -0.057 | -0.023 | 0.07 | -0.103
SEC16A isoform 5 (UniProt O15027) | 0.126 | -0.143 | -0.064 | 0.015 | 0.153 | -0.018 | 0.044 | 0.069 | 0.06 | 0.017
RPP14 (UniProt O95059) | -0.047 | 0.09 | -0.077 | 0.059 | -0.046 | -0.023 | 0.012 | -0.022 | -0.017 | 0.021
RPTOR (UniProt Q8N122) | -0.034 | 0.075 | 0.036 | -0.037 | 0.039 | 0.003 | -0.038 | -0.031 | -0.042 | -0.027
